# Experimental data: PubChem BioAssay AID431 (Sanford-Burnham Center for Chemical Genomics, 2006)
# Hit rate of the full screen: of about 63,000 compounds, about 1,100 (1.7%) were called active. The list comes from a sample in which actives are over-represented; it also holds similar structures and randomly drawn compounds. Potency and affinity values are given separately. A number with no mark means an inactive call.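 The calls were made as follows: active = compounds whose percent cytotoxicity in the single-dose primary screen, scaled between solvent and toxic-drug controls, exceeds 50; inactive = the rest.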
# Experiment: cytotoxicity in KRAS-transformed pancreatic duct cells, primary screen, cell-based, fluorescence, HTS (AID 431);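 also: 0% = DMSO solvent wells and 100% = doxorubicin-treated wells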
# Conditions: HPDE-C7K KRASV12 cells, Alamar Blue viability, 48 h; at 10 µM; hits give high values
row,Compound,cytotoxicity
1,CC(C)C(CC(=O)N1CCCCC1)C1CCOC(C)(C)C1 (stereo not given),-5.8%
2,COc1ccc(-c2cc(C(=O)NCC(C)C)no2)cc1,-0.6%
3,Cn1c(SCC(=O)N2CCN(c3ccccc3)CC2)nnc1-c1cc2ccccc2o1,10.4%
4,Cc1c(C(=O)OCC2CCCO2)[nH]c2c1C(=O)CC(c1ccc(N(C)C)cc1)C2 (stereo not given),3.2%
5,c1ccc(-c2noc(CN3CCN(C(c4ccccc4)c4ccccc4)CC3)n2)cc1,-6.9%
6,CC1=C(C(=O)N(C)Cc2ccccc2)C2(CCC(C)CC2)OC1=O (stereo not given),1.3%
7,O=C(c1ccc(COc2ccccc2Cl)o1)N1CCN(c2ccccc2)CC1,24%
8,CCCCCC(=O)O[C@]1(C(C)=O)CC[C@H]2[C@@H]3CCC4=CC(=O)CC[C@]4(C)[C@H]3CC[C@@]21C,118% (active)
9,Cc1ccc(C2N(c3cccc(Cl)c3)C(=O)C3CCCN32)o1 (stereo not given),-0.1%
10,Cc1cc(C)c2ccc(C)[n+]([O-])c2c1O,-6.5%
11,CSc1nnc(Cn2c(=O)sc3ccccc32)n1C,6.8%
12,CCCCN(CCCC)S(=O)(=O)c1ccc(C(=O)Nc2nnc(COC)o2)cc1,66.7% (active)
13,C=CCNc1nc(N2CCCCC2)c(C#N)c2c1CN(Cc1ccccc1)CC2,-1.7%
14,O=S(=O)(NCc1cccs1)c1cccc2cccnc12,6.5%
15,CC(C)(C)c1ccc(Cn2nnc3c(=O)[nH]c(C4CCN(C(=O)Cc5cccs5)CC4)nc32)cc1,8.5%
16,COc1ccc(-c2nc3c(c(SCC(=O)N4CCOCC4)n2)COC(C)(C)C3)cc1,52.7% (active)
17,Cc1ccc(C#N)c(SCc2cc3c(cc2Cl)OCO3)n1,2.4%
18,Cc1cc(C)n(-c2nc3c(c(=O)[nH]c(=O)n3C)n2CCc2ccccc2)n1,11.3%
19,CNc1sc(C(=O)c2cccs2)c(N)c1-c1nc2ccccc2s1,33.2%
20,O=C(Nc1ccc2c(c1)OCO2)c1ccc(Br)c(S(=O)(=O)N2CCCC2)c1,14.5%
21,CCOc1ccc(-c2nc(N)nc(C)c2-c2ccc(OC)c(OC)c2)c(O)c1,9.6%
22,CCCCc1ccc(-c2ccc(C)cc2O)nc1,-28%
23,c1ccc2c(c1)[nH]c1c(N3CCC4(CC3)OCCO4)ncnc12,23.3%
24,C=CCn1c(SCC(=O)NC(=O)NCc2ccco2)nc2sc(C)c(C)c2c1=O,4.8%
25,CCCCc1ccc(NC(=O)CSC2=C(C#N)C(c3ccco3)C3=C(CCCC3=O)N2)cc1 (stereo not given),79.6% (active)
26,Cn1c(=O)c2c(nc(CN3CCN(C(=O)c4ccco4)CC3)n2CCc2ccccc2)n(C)c1=O,-4.3%
27,COc1cc(-c2nc3cnccn3c2Nc2ccccc2)ccc1O,16.3%

row,Compound,cytotoxicity
1,COc1ccc(-n2nnc3c(SCC(=O)NCC4CCCO4)ncnc32)cc1 (stereo not given),2.8%
2,COc1cc2[nH]c(=O)n(CCCCCC(=O)N3CCN(c4ccccc4)CC3)c(=O)c2cc1OC,15.8%
3,COc1ccc(C(=O)OCCN2CCOCC2)cc1OC,-1.7%
4,COc1cc(C)c(C(C)C)cc1S(=O)(=O)N1CCN(C)CC1,-21.8%
5,Cc1ccc2[nH]c(=O)c(CN(CCc3ccccc3)C(c3nnnn3Cc3ccco3)C(C)C)cc2c1 (stereo not given),60.2% (active)
6,CC1CCc2c(sc3ncnc(SCC(=O)N4CCN(C(=O)c5ccco5)CC4)c23)C1 (stereo not given),2.5%
7,Cc1ccc(-c2cc(-c3ccccc3Cl)[nH]n2)c(O)c1,59.5% (active)
8,CCN1CCN(c2ncc(C(=O)Nc3ccccc3C(=O)OC)c3ccccc23)CC1,40.3%
9,COc1ccc(-c2onc3ccc(Cl)cc23)cc1OC,4.4%
10,CCOc1ccc(S(=O)(=O)Nc2cc(Cl)ccc2O)cc1,64.5% (active)
11,Cc1oc2c(CN3CCOCC3)c(O)ccc2c(=O)c1-c1ccccc1,-12.9%
12,Cc1cc2c(N=O)c(NO)ccc2[nH]1,79.2% (active)
13,COc1ccc(-c2nnc(SCC(=O)Nc3sc4c(c3C#N)CCC4)n2CC2CCCO2)cc1 (stereo not given),-1.4%
14,Cc1c(N(C)C(=O)c2ccco2)c(=O)n(-c2ccccc2)n1C,8.3%
15,COc1ccc(C(C(O)C(=O)c2c[nH]c3ccccc23)N2CCN(c3ccc(OC)cc3)CC2)cc1 (stereo not given),50.4% (active)
16,CCN(CC)c1ccc(NC(=O)C2CCCN(S(=O)(=O)c3cccnc3)C2)c(C)c1 (stereo not given),-9.5%
17,COc1cc(OC)cc(-c2cc(NC(C)=O)n[nH]2)c1,-2%
18,COC(=O)C1=C(C)N=C2SCCC(=O)N2C1c1cccs1 (stereo not given),12.3%
19,c1coc(CNc2nc(N3CCCCC3)nc3ccccc23)c1,38.2%
20,O=C(CC1CCCCC1)c1c(O)c2ccccc2oc1=O,59.2% (active)
21,Fc1cccc(Cl)c1CSc1nnnn1-c1ccc2c(c1)OCO2,51.7% (active)
22,COC(=O)c1ccccc1NC(=O)CSc1nc(-c2ccco2)cc(C(F)(F)F)n1,51.7% (active)
23,O=C(NCC12CC3CC(CC(C3)C1)C2)c1nc2ncccn2n1,7.1%
24,CC(=O)C1=C(C)NC(C)=C(C(C)=O)C1c1ccc(-c2ccccc2Cl)o1,-13%
25,CCOCC(=O)Nc1nc2ccc(OCC)cc2s1,4.3%
26,CCCCOC(=O)CSc1nc(N)c(C#N)c(-c2ccc(OCC)cc2)c1C#N,17%
27,CC1CC(C)CN(C(=O)CCCn2c(=S)[nH]c3ccccc3c2=O)C1 (stereo not given),-3.1%

row,Compound,cytotoxicity
1,Cc1cc(C)nc(/N=C2\NC(=O)CC(C(=O)O)N2c2ccc(Oc3ccccc3)cc2)n1 (stereo not given),3.8%
2,CCCCCCc1cc2cc(-c3nnc(-c4ccccc4O)o3)c(=O)oc2cc1O,55.8% (active)
3,O=C(O)CCCNS(=O)(=O)c1cccs1,8%
4,CCCCCn1c(CN2CCCCC2CC)nc2c1c(=O)n(C)c(=O)n2C (stereo not given),8.3%
5,c1ccc2c(c1)[nH]c1c(N3CCSCC3)ncnc12,44.2%
6,N#CC1=C(SCC(=O)NC23CC4CC(CC(C4)C2)C3)NC(=O)C(C#N)C12CCCCC2 (stereo not given),45.6%
7,O=C(NCc1ccc(F)cc1)c1cc2n(n1)C(C(F)(F)F)CC(C1CC1)N2 (stereo not given),-22%
8,Cn1c(SCc2nc3ccccc3[nH]2)nnc1-c1cccs1,-13.1%
9,COC(=O)/C(=C1/Oc2cc(C)oc(=O)c2S1)C(F)(F)F,70.4% (active)
10,Clc1ccc(Cc2noc(Cc3ccccc3)n2)cc1Cl,-5%
11,c1cncc(-c2nn3c(-c4ccncc4)nnc3s2)c1,-1%
12,CC(=O)N1CCN(c2ccc(Nc3nc(C)nc4c3oc3ccccc34)cc2)CC1,-3.4%
13,CSc1ccccc1NC(=O)c1ccco1,4.6%
14,CCOC(=O)N1CCN(C(=O)Cn2nc(C)c3sc4ccccc4c3c2=O)CC1,-5%
15,Oc1ccc2oc3c(c2c1/C=N/n1cnnc1)CCCC3,-21.1%
16,CSC1=NCCN1C(=O)Cc1ccc(Cl)cc1,3.5%
17,Cn1nnnc1SCC(=O)N1CCc2ccccc2C1,-12.2%
18,CCCCOc1ccc(/C(O)=C2/C(=O)C(=O)N(CCCOC)C2c2ccncc2)cc1C (stereo not given),-8.2%
19,COC(=O)c1cccc(NC(=O)C2COc3ccccc3O2)c1 (stereo not given),-26.2%
20,CN1CCN(Cc2cc(COCc3ccccc3)c3cccnc3c2O)CC1,4.8%
21,Cc1nnc2sc(-c3cc4ccccc4o3)nn12,8.5%
22,CNCCCC1c2ccccc2C=Cc2ccccc21,10.4%
23,CN1CCN(c2nc(-c3ccccc3)nc3c2oc2ccccc23)CC1,24.2%
24,CCOC(=O)N1CCN(C(=O)c2cnn3c(C(F)F)cc(-c4ccc(C)cc4)nc23)CC1,4.7%
25,COc1cccc(Nc2nc(-c3sc(N)nc3C)cs2)c1,60.7% (active)
26,N#C/C(=C\c1ccc(O)c(O)c1)C(=O)NCCCc1ccccc1,54.7% (active)
27,COc1ccc(OC)c2c(N)c(C#N)c(C(F)(F)C(F)(F)F)nc12,2.9%

row,Compound,cytotoxicity
1,COc1cccc(-c2nc(CS(=O)(=O)CC(=O)NCCC(C)C)c(C)o2)c1,2.6%
2,Cc1ccccc1CS(=O)(=O)CCC(=O)N1CCN(c2ccc(N3CCOCC3)nn2)CC1,3.2%
3,O=S(=O)(c1ccc(-c2ccccc2)cc1)N1CCOCC1,3.5%
4,CCN1C(=O)c2cccc3c(S(=O)(=O)Nc4ccccc4OC)ccc1c23,15.9%
5,COC(=O)COc1ccc(S(=O)(=O)Nc2cc(OC)ccc2OC)cc1,0%
6,CCCCCOc1ccc(NS(C)(=O)=O)cc1,-26.8%
7,COc1cc2c(=O)n(-c3ccc(C)cc3)c(=O)n(CC(=O)c3ccc4c(c3)OCO4)c2cc1OC,2.3%
8,COC(=O)Nc1nc2ccc(C(=O)c3ccccc3)cc2[nH]1,67.2% (active)
9,O=C(c1ccco1)N1CCN(c2ncnc3c2[nH]c2ccc(Br)cc23)CC1,10%
10,CCOC(=O)C1CCN(C(=O)CCn2c(=O)[nH]c3ccccc3c2=O)CC1,-4.8%
11,COc1ccc(C2=CC(c3c(C)nn(-c4ccccc4)c3Cl)n3nnnc3N2)cc1OC (stereo not given),84.4% (active)
12,Cc1cc2cc(CN(Cc3ccc4c(c3)OCO4)C(=O)c3ccco3)c(=O)[nH]c2cc1C,22.5%
13,O=C(CSc1nc2ccccc2s1)NC(=O)NCc1ccco1,87.6% (active)
14,CC(C)OCCCNC(=O)c1ccc(NC(=O)C2CCCO2)cc1 (stereo not given),-5.7%
15,CC(C)CC(NC(=O)C1CCC(C)CC1)C(=O)Nc1ccccn1 (stereo not given),-19.7%
16,CCOC(=O)C1CCCN(c2c(NCc3ccco3)c(=O)c2=O)C1 (stereo not given),2.5%
17,CCOC(=O)C1CCN(c2cc(=O)n(Cc3ccc(F)cc3)c(=O)[nH]2)CC1,-12.8%
18,N=c1n(CCN2CCCCC2)c2ccccc2n1CC(O)c1cccc(Br)c1 (stereo not given),59.4% (active)
19,O=C(CN(Cc1ccco1)C(=O)CNS(=O)(=O)c1ccccc1)NCc1ccc(F)cc1,2.2%
20,CCN1CCN(Cc2nc(N)nc(Nc3ccc(C)c(C)c3)n2)CC1,-24.7%
21,CC(=O)C1=C(C)NC(SCC(=O)c2ccc(F)cc2)=C(C#N)C1c1ccco1 (stereo not given),90.5% (active)
22,CCOc1ccccc1C1CC(=O)Nc2cc3c(cc21)OCCO3 (stereo not given),48.6%
23,Cc1cc(Cl)ccc1OC(C)C(=O)Nc1ccccc1N1CCOCC1 (stereo not given),-12.8%
24,Oc1ccccc1Nc1nc(NCC2CCCO2)c2ccccc2n1 (stereo not given),12.1%
